In PubChem BioAssay AID686996 (Broad Institute, 2013) one finds inhibition data, which are given here for 17 compounds.

Several values for one entry are separate records, joined by “and”; a condition that tells them apart may be missing. Identical values can stand only once. The campaign covered roughly 350,000 compounds. About 1,900 (0.54%) were called active.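 How the source made its calls: active means mean inhibition across replicates at least about 35%, with every replicate also reaching that limit (limit read from the data); inconclusive means only one of the two criteria met; inactive means neither criterion met.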 The sample as a whole holds a higher share of actives than the screen did. A structure can be active in one record and inactive in another.

Chain of Caspase-6 (Homo sapiens) (P55212 24-179 limits assumed): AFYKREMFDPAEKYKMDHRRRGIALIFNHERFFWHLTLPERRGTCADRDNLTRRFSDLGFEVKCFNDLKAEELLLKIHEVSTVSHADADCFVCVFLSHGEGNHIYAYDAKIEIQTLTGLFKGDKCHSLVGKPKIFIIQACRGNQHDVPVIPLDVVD
Chain of Caspase-6 (Homo sapiens) (P55212 194-293 limits assumed): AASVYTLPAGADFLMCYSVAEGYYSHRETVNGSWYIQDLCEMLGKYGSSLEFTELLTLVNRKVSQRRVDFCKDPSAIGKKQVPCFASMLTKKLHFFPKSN

This assay has as its target Caspase-6 (Homo sapiens) (UniProt P55212). Briefly: inhibition of CASP6 peptide cleavage – biochemical, VEID-R110 fluorescence, single point, set 2, primary screen (AID 686996).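 Further: 0% = median of neutral control wells and 100% = no fluorescence left.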 As to conditions: purified caspase-6, Z-VEID-R110 cleavage fluorescence; at 12.5 µM; stronger effect = higher value.
In the case of `Cc1ccc(CNC(=O)C2CCN(S(=O)(=O)c3ccc4nc5c(c(C(=O)O)c4c3)CC(C)CC5)CC2)cc1` (configuration not stated), the inhibition is 62.6% (active). Take `O=C(Nc1ccc(-c2ccccc2)cc1)[C@@H]1[C@@H](CO)[C@@H]2Cn3c(cccc3=O)[C@H]1N2Cc1ccncc1`: the inhibition is 0.424% (inactive). `CCCNC(=O)[C@@H]1[C@@H](CO)[C@@H]2Cn3c(ccc(-c4ccccc4F)c3=O)[C@H]1N2CC1CC1`: the inhibition was 0.74% (inactive).

Turning to `Cc1cc(C(=O)CCC(=O)NNC(=O)c2ccccc2O)c(C)s1`, the inhibition is 4.5% (inactive). `C[C@H]1CN([C@@H](C)CO)S(=O)(=O)c2ccc(-c3ccncc3)cc2O[C@H]1CN(C)S(C)(=O)=O`: the inhibition is -2.14% (inactive).

As for `COc1ccc(Br)cc1/C=N/Nc1ccc(S(=O)(=O)Nc2ccccc2C(=O)O)cc1[N+](=O)[O-]`, the inhibition is 49.3% (active). `CCOC(CNC(=O)C1CCN(S(=O)(=O)c2ccc3nc4c(c(C(=O)O)c3c2)CC(C)CC4)CC1)OCC` (configuration not stated): the inhibition is 33.4% (inactive). On to `COc1ccccc1NC(=O)N1C[C@H](O)COC[C@H]2O[C@H](CC(=O)NCCc3ccccc3)CC[C@@H]21`, for which the inhibition is 1.79% (inactive). As to `O=C(CCN1C(=O)c2ccccc2C1=O)Nc1cccc(F)c1`, the inhibition is -0.612% (inactive).

On to `CC(C(=O)NC1CCS(=O)(=O)C1)N1C(=O)/C(=C/c2ccc(Cl)cc2)SC1=S` (configuration not stated), for which the inhibition is 4.77% (inactive). Consider `COc1ccccc1C#Cc1ccc([C@@H]2[C@@H](CO)N3CCCCN(S(C)(=O)=O)C[C@@H]23)cc1`, for which the inhibition is -2.85% (inactive). On to `CO/N=C(\C(=O)N[C@@H]1C(=O)N2C(C(=O)O)=C(COC(C)=O)CS[C@H]12)c1csc(N)n1` (stereo in doubt), for which the inhibition is 13.9% (inactive) and 5.09% (inactive) and 37.7% (active). In the case of `CCOC(=O)c1ccc(Nc2cc3ccccc3c(=O)[nH]2)cc1` it was 87.8% (active); in that of `C[C@@H]1CN([C@@H](C)CO)C(=O)Cc2cc(NC(=O)CCN3CCOCC3)ccc2O[C@H]1CN(C)S(=O)(=O)c1ccccc1`, -0.675% (inactive). In the case of `Cc1cc(N=Nc2ccc3ccccc3c2)ccc1O` it was 2.65% (inactive). On to `COc1ccc(CN(C)C[C@H]2OCCCC[C@@H](C)Oc3ccc(NS(C)(=O)=O)cc3C(=O)N([C@@H](C)CO)C[C@H]2C)cc1`, for which the inhibition is -2.66% (inactive). With `CC(C)(C)S(=O)N1Cc2cc(C(=O)NCCCN3CCOCC3)nc(-c3cccc(-c4cc5ccccc5o4)c3)c2[C@H]1CCO` (some centres not stated), the inhibition is -2.64% (inactive).
